# Most compounds without a hit are left out; they make up all but 7.7% or so of the library.
# Shh pathway inh: blocks Sonic Hedgehog signaling | Shh-LIGHT2 Gli-luciferase reporter, 30 h | inhibition, % (test concentration not listed) | 22,000 tested, 2.1% active | AID 2313;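 active = mean inhibition across valid replicates above about 65%, limit read from the data; inconclusive = mean under the limit, yet half or more replicates past it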;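 also: pathway switched on by Shh-conditioned medium diluted 1 in 25 in low serum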
# PD-1 reverse act: activators reversing PD-1 mediated T-cell inhibition; primary human CD4 T cells, PD-L1 beads, CellTiter-Glo 96 h; activation, % (test concentration not listed); 29,000 tested, under 10 active; AID 2316; call rule not given here;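 also: 0% = median vehicle wells and 100% = positive control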
# NOMO-1 viab: STK33 inhibitor candidate reducing NOMO-1 cell viability; NOMO-1 AML viability, CellTiter-Glo luminescence, 72 h; inhibition, % (concentration not given with the values); 37,000 tested, 7.5% active; in the data active = inhibition above about 80%; inconclusive = no clear call, values can overlap the other calls
# * hit, by the source's call; u = inconclusive; x = no result given.
SMILES,Shh pathway inh,PD-1 reverse act,NOMO-1 viab
COC(=O)c1ccccc1NC(=O)Cn1ccc([N+](=O)[O-])n1,x,1.3,-11.1
Clc1ccc(Sc2cn[nH]c2-c2ccc3c(c2)OCCO3)cc1,78.7*,-2.5,u
C=C1C(=O)OC2CC(C)C3(/C=C/C(C)=O)OC3CC12 (configuration not stated),-14.9,-9.5,118.1*
C[C@@H]1CN([C@H](C)CO)C(=O)Cc2cc(NC(=O)Nc3ccc(C(F)(F)F)cc3)ccc2O[C@H]1CN(C)Cc1ccc(C(=O)Nc2ccccc2N)cc1,x,-1.5,23.8
COC(=O)Nc1ccc(S(=O)(=O)N(C)C)cc1,x,1.3,-3.6
CC1(C)CCc2cc(-c3ccn(S(=O)(=O)c4ccc(Cl)cc4)n3)ccc2O1,26.0,-0.7,67.9
C[C@H]1O[C@@H](O[C@H]2[C@@H](O)C[C@H](O[C@H]3[C@@H](O)C[C@H](O[C@H]4CC[C@@]5(C)[C@H](CC[C@@H]6[C@@H]5C[C@@H](O)[C@]5(C)[C@@H](C7=CC(=O)OC7)CC[C@]65O)C4)O[C@@H]3C)O[C@@H]2C)C[C@H](O)[C@@H]1O,-20.0,x,119.6*
NCCCN(Cc1ccco1)C1CCCC1,x,-4.4,106.1*
O=C(Nc1ccc(S(=O)(=O)Nc2ncccn2)cc1)c1c(Cl)cccc1Cl,x,1.8,5.3
COC(=O)C1=C(NC(=O)c2cccc(Cl)c2)CCS1,-27.0,-0.3,22.2
O=C(c1ccc(F)cc1)C1CCN(CCn2c(=O)[nH]c3ccccc3c2=O)CC1,16.9,3.0,6.6
N#C/C(=C\c1ccsc1)S(=O)(=O)c1ccc(C(F)(F)F)cn1,-35.0,-0.6,25.5
Cc1ccc(NC(=O)C(=O)NCc2ccccn2)cc1C,x,x,12.6
C[C@@H]1CN([C@@H](C)CO)C(=O)Cc2cc(NC(=O)Nc3ccccc3)ccc2O[C@@H]1CN(C)S(=O)(=O)c1ccccc1,-10.0,x,53.4
COc1ccc(NC(=O)CNC(=O)c2ccc(F)cc2)cc1,x,x,-21.7
COc1ccc(NC(=O)Cn2cnc3sc4c(c3c2=O)CCC(C)C4)cc1 (configuration not stated),x,-1.8,12.1
CC(C)(C)OC(=O)N1CCN(Cc2ccccc2)CC1,3.7,-0.2,-7.3
C[C@@H]1CN([C@H](C)CO)C(=O)Cc2cc(NC(=O)Nc3ccccc3)ccc2O[C@H]1CN(C)Cc1ccc(C(F)(F)F)cc1,27.9,1.5,118.4*
C[C@@H]1CN([C@@H](C)CO)C(=O)c2cc(NC(=O)c3ccncc3)ccc2O[C@@H]1CN(C)Cc1ccc(Oc2ccccc2)cc1,84.3*,-1.1,63.2
CC1(C)Cc2nc(-c3ccccc3)nc(SCC(=O)Nc3cccc(C(F)(F)F)c3)c2CO1,x,-1.1,15.2
Nc1ncnc(Sc2nc3ccccc3s2)c1[N+](=O)[O-],x,-11.5,113.6*
C[C@H](CO)N1C[C@H](C)[C@H](CN(C)S(=O)(=O)c2cccs2)Oc2c(NC(=O)Nc3ccc(C(F)(F)F)cc3)cccc2C1=O,14.7,-2.0,92.0*
COc1ccc(NC(=O)C2CC=CCC2C(=O)Nc2ccccc2Cl)cc1 (configuration not stated),x,3.6,5.7
C[C@@H]1CN([C@H](C)CO)C(=O)c2cccc(NC(=O)Nc3ccc(F)cc3)c2O[C@@H]1CN(C)S(=O)(=O)c1cccs1,49.4,-1.3,22.2
C[C@H](CO)N1C[C@H](C)[C@@H](CN(C)Cc2ccc3c(c2)OCO3)Oc2ccc(NC(=O)Nc3ccccc3)cc2C1=O,x,1.3,25.3
SMILES,Shh pathway inh,PD-1 reverse act,NOMO-1 viab
N#Cc1ccc(C(=O)Cn2cc(C(F)(F)F)ccc2=O)cc1,7.0,0.6,9.5
C[C@H](CO)N1C[C@H](C)[C@H](CN(C)Cc2ccc(Cl)c(Cl)c2)Oc2ccc(NC(=O)NC3CCCCC3)cc2CC1=O,15.4,-1.2,99.6*
Cc1ccc(NC(=O)CSc2nnc(C)n2-c2ccccc2)cc1C,x,0.9,0.3
C[C@H](CO)N1C[C@H](C)[C@H](CN(C)Cc2ccc(C(=O)Nc3ccccc3N)cc2)Oc2c(NS(=O)(=O)c3ccc(F)cc3)cccc2C1=O,x,-1.5,133.2*
C[C@H]1CN([C@@H](C)CO)C(=O)Cc2cc(NC(=O)NC3CCCCC3)ccc2O[C@@H]1CN(C)Cc1ccncc1,x,0.9,17.6
COc1ccc(C)cc1NC(=O)CN(c1cc(Cl)c(Cl)cc1Cl)S(C)(=O)=O,x,x,9.2
C[C@H](CO)N1C[C@H](C)[C@H](CN(C)Cc2ccc(C(=O)Nc3ccccc3N)cc2)Oc2ccc(NC(=O)Nc3ccc(F)cc3)cc2CC1=O,x,-4.4,126.7*
C[C@@H]1CN([C@H](C)CO)C(=O)c2cc(NC(=O)CCC(F)(F)F)ccc2O[C@H]1CN(C)Cc1ccc(Oc2ccccc2)cc1,x,x,85.1*
COC(=O)c1c(NC(=O)CSc2ccccn2)sc2c1CCC2,x,-2.5,27.9
CSc1cccc(NC(=O)CNS(=O)(=O)c2ccc(F)cc2)c1,x,1.0,-6.2
Cc1cc(C)cc(Sc2ccc3nnc(-c4ccccc4)n3n2)c1,67.2*,-5.2,122.3*
Cn1c(=O)c2c(nc(NCc3cccnc3)n2Cc2c(F)cccc2Cl)n(C)c1=O,x,-0.4,7.3
COc1cccc(C(=O)COc2cccc(NC(=O)c3cccc([N+](=O)[O-])c3)c2)c1,x,-1.5,u
CC(=O)c1cccc(NC(=O)CSc2nc3ccccc3c(=O)n2-c2ccccc2)c1,x,-0.2,14.2
C[C@@H]1CN([C@@H](C)CO)C(=O)c2cc(NC(=O)Nc3ccccc3)ccc2O[C@@H]1CN(C)Cc1ccncc1,x,-0.4,4.1
CN1CCc2cccc3c2[C@H]1Cc1ccc(O)c(O)c1-3,-3.7,x,112.9*
Clc1ccccc1N=C/C=C1\NN=NC1c1ccc(Br)cc1 (configuration not stated),-23.7,0.7,46.9
C[C@@H]1CN([C@@H](C)CO)C(=O)c2cccc(NS(=O)(=O)c3ccccc3)c2O[C@@H]1CN(C)Cc1ccc(C(=O)Nc2ccccc2N)cc1,x,-0.2,129.1*
C[C@H](CO)N1C[C@H](C)[C@H](CN(C)CC2CC2)Oc2ccc(NS(=O)(=O)c3ccc(Cl)cc3)cc2CC1=O,-0.9,1.9,35.2
C[C@H]1CN([C@@H](C)CO)C(=O)c2cc(NC(=O)Nc3cccc4ccccc34)ccc2O[C@H]1CN(C)Cc1ccccc1,7.2,-1.5,14.2
COc1ccc(Cl)cc1NC(=O)CN(C)S(=O)(=O)c1c(C)cc(C)cc1C,x,x,17.8
CC(Oc1ccc(Cl)cc1Cl)C(=O)Nc1cccc(NC(=O)c2ccc(Cl)cc2Cl)c1 (configuration not stated),x,1.0,17.3
C[C@H](CO)N1C[C@H](C)[C@@H](CN(C)S(=O)(=O)c2cccs2)Oc2ccc(NC(=O)Nc3ccc(C(F)(F)F)cc3)cc2C1=O,6.2,-1.2,92.0*
C[C@@H]1CN([C@@H](C)CO)C(=O)Cc2cc(NC(=O)Nc3ccccc3)ccc2O[C@@H]1CN(C)Cc1ccc(C(=O)Nc2ccccc2N)cc1,x,-3.9,124.1*
O=C(Cn1cc(C(=O)c2cccs2)c2ccccc21)Nc1ccccc1,x,1.0,28.3
C/C=C(/C)C(=O)O[C@H]1C=C(CO)C(=O)[C@H](OC(=O)/C(C)=C/CO)[C@H]1C(C)C,46.2,-36.6,122.3*
O=C(CSc1nnc(Nc2ccccc2)n1-c1ccccc1)Nc1ccc2c(c1)COC2=O,x,-1.8,-20.5
